Data from the supplement of paper PMC3545927.
The list shows a part of the results. The true hit rate is not given.

Molecular target: furin, P09958
Test: furin cleavage Z-score vs untreated control; higher = more cleavage, active = 3.5 or more, inactive = 1 or less, 8 variable residues between constant flanks
Outline: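 Reactions of 0.01 ml ran for 7.5, 15 or 30 min in 50 mM HEPES pH 7.5 with CaCl2 and NaCl, at 1:10 enzyme:substrate. In them, purified furin acted on bead-held 8-mer peptides fused to a cDNA oligonucleotide. The cleavage Z-score was obtained by lowess-adjusting log sequencing counts of released DNA against furin-free reactions and scaling by median absolute deviation.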

Chain of furin, P09958 (P09958 whole entry): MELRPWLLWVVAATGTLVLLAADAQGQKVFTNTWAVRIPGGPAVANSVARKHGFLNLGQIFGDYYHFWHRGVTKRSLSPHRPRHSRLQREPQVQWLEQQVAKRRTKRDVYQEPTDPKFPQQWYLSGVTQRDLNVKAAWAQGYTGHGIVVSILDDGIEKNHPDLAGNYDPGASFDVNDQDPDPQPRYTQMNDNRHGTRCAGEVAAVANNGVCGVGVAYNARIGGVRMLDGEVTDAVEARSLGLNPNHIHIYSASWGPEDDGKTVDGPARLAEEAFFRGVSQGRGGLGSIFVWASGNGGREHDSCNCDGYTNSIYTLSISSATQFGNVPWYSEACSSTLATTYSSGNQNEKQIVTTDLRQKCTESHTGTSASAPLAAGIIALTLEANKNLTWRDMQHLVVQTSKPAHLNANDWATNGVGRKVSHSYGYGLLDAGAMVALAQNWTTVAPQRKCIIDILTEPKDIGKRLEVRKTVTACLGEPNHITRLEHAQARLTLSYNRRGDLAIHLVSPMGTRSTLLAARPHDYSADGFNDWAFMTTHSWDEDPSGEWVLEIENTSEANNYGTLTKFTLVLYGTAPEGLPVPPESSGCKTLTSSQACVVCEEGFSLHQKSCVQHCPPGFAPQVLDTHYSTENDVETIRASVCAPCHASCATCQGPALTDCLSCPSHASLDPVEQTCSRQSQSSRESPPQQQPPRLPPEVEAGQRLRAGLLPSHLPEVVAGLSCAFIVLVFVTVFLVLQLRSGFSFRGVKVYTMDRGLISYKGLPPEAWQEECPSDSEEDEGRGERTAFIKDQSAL

| Sequence | furin cleavage Z-score (7.5 min) | furin cleavage Z-score (15 min) | furin cleavage Z-score (30 min) |
| --- | --- | --- | --- |
| CATTPCSWSWAGNASASA [HC1888] | -2.26 (inactive) | -1.57 (inactive) | 0.135 (inactive) |
| CAWPAPQGSRAGNASASA [HC716] | 1.18 | -0.57 (inactive) | 0.187 (inactive) |
| CANDCPNSSIAGNASASA [HC263] | 0.567 (inactive) | 0.0331 (inactive) | -0.164 (inactive) |
| CARNKREDRTAGNASASA [FS-2727] | 11.9 (active) | 12.6 (active) | 8.05 (active) |
| CARVLRENGKAGNASASA [FS-3119] | 0.679 (inactive) | -0.235 (inactive) | 0.807 (inactive) |
| CARNKRESGKAGNASASA [FS-1757] | 8.44 (active) | 9.42 (active) | 7.75 (active) |
| CAREKKVTRTAGNASASA [FS-2914] | -1.91 (inactive) | -0.133 (inactive) | 0.367 (inactive) |
| CAREKRKNRTAGNASASA [FS-1888] | 0.751 (inactive) | 1.62 | -0.32 (inactive) |
| CATAILSSLTAGNASASA [HC1133] | -0.0959 (inactive) | 1.64 | 1.05 |
| CALDMIAGAHAGNASASA [HC333] | -0.265 (inactive) | -1.79 (inactive) | 0.6 (inactive) |
| CAVVCHSMSYAGNASASA [HC89] | -0.697 (inactive) | -0.997 (inactive) | -0.52 (inactive) |
| CACEVLSDFKAGNASASA [HC1153] | -1.16 (inactive) | -1.03 (inactive) | 0.3 (inactive) |
| CADNKRMARNAGNASASA [FS-984] | 5.12 (active) | 6.32 (active) | 6.33 (active) |
| CADTTIMAKNAGNASASA [HC1438] | 1.51 | -0.0215 (inactive) | 0.93 (inactive) |
| CANGFRHARNAGNASASA [FS-466] | -0.528 (inactive) | -0.454 (inactive) | -0.259 (inactive) |
| CAAASRLARGAGNASASA [FS-211] | 0.553 (inactive) | 1.11 | 0.636 (inactive) |
| CAPNSRLARNAGNASASA [FS-475] | 6.58 (active) | 6.13 (active) | 6.41 (active) |
| CARELRQLMEAGNASASA [FS-2916] | 0.168 (inactive) | -0.988 (inactive) | -1.36 (inactive) |
| CARLGAVQNEAGNASASA [HC974] | -1.44 (inactive) | -1.09 (inactive) | -2.56 (inactive) |
| CARLYRSLGEAGNASASA [FS-2045] | 1.86 | 4.55 (active) | 4.61 (active) |
| CARVKRVLMGAGNASASA [FS-2618] | -0.934 (inactive) | -0.615 (inactive) | -0.629 (inactive) |
| CARVKRSLGEAGNASASA [FS-1977] | 10.7 (active) | 12.6 (active) | 9.34 (active) |
| CAQVRNSTGLAGNASASA [HC257] | -0.176 (inactive) | 1.49 | 0.103 (inactive) |
| CARVKRSPGLAGNASASA [FS-2387] | 10.4 (active) | 10.3 (active) | 9.1 (active) |
| CASKKRSNGLAGNASASA [FS-3136] | -1.83 (inactive) | 0.376 (inactive) | 2.11 |
| CARNKKDVNLAGNASASA [FS-2726] | 0.881 (inactive) | 0.588 (inactive) | 0.399 (inactive) |

| Sequence | furin cleavage Z-score (7.5 min) | furin cleavage Z-score (15 min) | furin cleavage Z-score (30 min) |
| --- | --- | --- | --- |
| CARVKRDLVLAGNASASA [FS-2317] | 8.24 (active) | 11 (active) | 9.42 (active) |
| CADIWDWICEAGNASASA [HC1150] | -0.513 (inactive) | -0.19 (inactive) | -1.62 (inactive) |
| CAEVVTFTWVAGNASASA [HC146] | -0.177 (inactive) | -1.31 (inactive) | -0.383 (inactive) |
| CAYGFQYSPGAGNASASA [HC1466] | -1.04 (inactive) | 0.304 (inactive) | -1.02 (inactive) |
| CAEVPCHRMSAGNASASA [HC2386] | 0.401 (inactive) | 1.85 | -1.19 (inactive) |
| CAGRTWAQPGAGNASASA [HC197] | 0.399 (inactive) | 0.197 (inactive) | -2.32 (inactive) |
| CATHPCSGSWAGNASASA [HC1855] | -0.725 (inactive) | 0.134 (inactive) | -0.569 (inactive) |
| CARLRRSLGEAGNASASA [FS-1830] | 4.48 (active) | 6.54 (active) | 5.36 (active) |
| CADSSRSVRPAGNASASA [FS-1518] | -1.18 (inactive) | -0.293 (inactive) | 0.507 (inactive) |
| CARTPRAVRPAGNASASA [FS-2241] | 4.95 (active) | 5.05 (active) | 7.16 (active) |
| CARIGRAVRPAGNASASA [FS-1720] | 6.17 (active) | 6.97 (active) | 7.91 (active) |
| CAREKKSASWAGNASASA [FS-3244] | -1.37 (inactive) | -1 (inactive) | 0.389 (inactive) |
| CANDVVCCSMAGNASASA [HC2121] | 0.854 (inactive) | 0.345 (inactive) | 0.79 (inactive) |
| CADIMEECSQAGNASASA [HC1804] | -0.826 (inactive) | -1.93 (inactive) | 0.332 (inactive) |
| CAVEECSQHLAGNASASA [HC1670] | 0.23 (inactive) | 0.997 (inactive) | -0.342 (inactive) |
| CAELVVCCSMAGNASASA [HC2125] | -0.0192 (inactive) | -0.743 (inactive) | -0.249 (inactive) |
| CAVVKCSMSYAGNASASA [HC2034] | 0.0381 (inactive) | 0.000409 (inactive) | 0.298 (inactive) |
| CAVLARMMRPAGNASASA [FS-966] | -0.155 (inactive) | 0.612 (inactive) | -0.556 (inactive) |
| CARMIRTNEAAGNASASA [FS-3000] | 0.282 (inactive) | 0.0077 (inactive) | 0.743 (inactive) |
| CAVVKRPRRYAGNASASA [FS-314] | 9.96 (active) | 10.8 (active) | 10 (active) |
| CAKRWRRRRYAGNASASA [FS-1350] | 10.3 (active) | 12 (active) | 9.1 (active) |
| CAHRSRDGRYAGNASASA [FS-797] | 0.199 (inactive) | 1.41 | 0.834 (inactive) |
| CAVVCCSMRYAGNASASA [HC2073] | 0.763 (inactive) | 0.207 (inactive) | 0.313 (inactive) |
| CARMIRRRRYAGNASASA [FS-1652] | 10.9 (active) | 13.2 (active) | 9.13 (active) |
| CAVLHRRRRYAGNASASA [FS-891] | 9.61 (active) | 10.5 (active) | 9.16 (active) |
| CAVLEDGVNYAGNASASA [HC239] | -0.545 (inactive) | -2.21 (inactive) | 0.0229 (inactive) |
